From PubChem BioAssay (Tox21) come the findings set out here.

Assay [1] can be described thus: qHTS assay to identify small molecule antagonists of the glucocorticoid receptor (GR) signaling pathway - cell viability counter screen (AID 720693; also: nearly all actives have a fitted effect of over 55% in size; also: potency is read from the fitted curve at half-maximal effect). (In general: Quantitative high-throughput screening tests each substance at several concentrations.)
Assay [2] can be described thus: qHTS assay for identifying genotoxic compounds that show differential cytotoxicity against isogenic chicken DT40 cell lines with known DNA damage response pathways - Rev3 mutant cell line (AID 743014). Also: nearly all actives have a fitted effect of over 55% in size. Also: potency is read from the fitted curve at half-maximal effect.
A short description of assay [3]: qHTS assay for identifying genotoxic compounds that show differential cytotoxicity against isogenic chicken DT40 cell lines with known DNA damage response pathways - Rad54/Ku70 mutant cell line (AID 743015). Also: nearly all actives have a fitted effect of over 60% in size. Also: potency is read from the fitted curve at half-maximal effect.
Assay [4] can be described thus: qHTS assay to identify small molecule antagonists of the androgen receptor (AR) signaling pathway using the MDA cell line - cell viability counter screen (AID 743041; also: nearly all actives have a fitted effect of over 45% in size; also: potency is read from the fitted curve at half-maximal effect). The gist of the method:
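Same-well cytotoxicity was assessed by CellTiter-Fluor in MDA-kb2 AR-luc cells after 16 h of compound treatment under R1881 agonism.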

Assay [5] in a line: qHTS assay to identify small molecule antagonists of the thyroid receptor (TR) signaling pathway (AID 743065). Also: nearly all actives have a fitted effect of over 55% in size. Also: potency is read from the fitted curve at half-maximal effect. In a few lines: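 GH3.TRE-Luc rat pituitary cells (two TREs driving luciferase) were dosed with compound, then stimulated with 1 nM T3 (final) for 23.5 h at 37 C. ONE-Glo luminescence was the read-out, with CellTiter-Fluor fluorescence as the cytotoxicity counter-screen.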

The subject of assay [6] is thyroid hormone receptor (rat, GH3 cells). Nature of the assay: qHTS assay to identify small molecule agonists of the thyroid receptor (TR) signaling pathway (AID 743066; calls by dose curve).
A short description of assay [7]: qHTS assay to identify small molecule antagonists of the estrogen receptor alpha (ER-alpha) signaling pathway - cell viability counter screen (AID 743074; calls by dose curve;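 also: HEK293 cells carrying ER-alpha-UAS-bla reporter stimulated with 17beta-estradiol; nearly all actives have a fitted effect of over 45% in size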; also: potency is read from the fitted curve at half-maximal effect).
Assay [8] deals with Estrogen receptor (Homo sapiens) (UniProt P03372). Nature of the assay: qHTS assay to identify small molecule agonists of the estrogen receptor alpha (ER-alpha) signaling pathway (AID 743075; calls by dose curve;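 also: HEK293 GripTite cells with ER-alpha and UAS-driven beta-lactamase reporter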). Particulars: HEK293 ER-alpha-UAS-bla, beta-lactamase FRET ratio, 18 h; activation: at 70.1 µM (top of the series).
Sequence of Estrogen receptor (Homo sapiens) (P03372 whole entry, looked up): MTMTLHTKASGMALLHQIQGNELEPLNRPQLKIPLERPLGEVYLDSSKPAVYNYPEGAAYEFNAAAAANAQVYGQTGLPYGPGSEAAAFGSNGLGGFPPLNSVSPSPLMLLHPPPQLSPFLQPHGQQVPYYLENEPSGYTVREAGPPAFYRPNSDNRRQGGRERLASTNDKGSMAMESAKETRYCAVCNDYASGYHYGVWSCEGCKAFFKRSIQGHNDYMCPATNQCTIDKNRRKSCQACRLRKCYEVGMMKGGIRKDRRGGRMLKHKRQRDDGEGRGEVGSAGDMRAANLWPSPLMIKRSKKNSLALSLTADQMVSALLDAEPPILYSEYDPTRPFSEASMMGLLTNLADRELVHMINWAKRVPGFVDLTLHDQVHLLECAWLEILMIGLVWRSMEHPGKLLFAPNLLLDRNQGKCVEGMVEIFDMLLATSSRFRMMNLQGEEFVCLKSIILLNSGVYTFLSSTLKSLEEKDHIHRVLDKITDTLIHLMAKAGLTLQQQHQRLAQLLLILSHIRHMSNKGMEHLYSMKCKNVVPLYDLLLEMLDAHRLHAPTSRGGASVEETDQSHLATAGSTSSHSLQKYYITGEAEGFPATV
Assay [9] has the same target. The assay is described as follows: qHTS assay to identify small molecule agonists of the estrogen receptor alpha (ER-alpha) signaling pathway using the BG1 cell line (AID 743079). Also: nearly all actives have a fitted effect of over 20% in size. Particulars: BG1Luc4E2 cells, ERE-luciferase agonist, 22 h.
Assay [10] is described as follows: qHTS assay to identify small molecule antagonists of the estrogen receptor alpha (ER-alpha) signaling pathway using the BG1 cell line (AID 743080; calls by dose curve;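 also: BG1 cells stimulated with 17beta-estradiol alongside compound; nearly all actives have a fitted effect of over 25% in size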). The gist of the method: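 Readout is ONE-Glo luminescence, taken 30 min at room temperature after reagent addition, preceded by a CellTiter-Fluor viability read; BG1-Luc-4E2 cells had received compound and 17beta-estradiol for 21.5 h at 37 C.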

A short description of assay [11]: qHTS assay to identify small molecule antagonists of the estrogen receptor alpha (ER-alpha) signaling pathway using the BG1 cell line - cell viability counter screen (AID 743081).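 Also: compound given together with 17beta-estradiol as the ER stimulus; nearly all actives have a fitted effect of over 45% in size.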 Also: potency is read from the fitted curve at half-maximal effect.
Assay [12] can be described thus: qHTS assay to identify small molecule antagonists of the androgen receptor (AR) signaling pathway - cell viability counter screen (AID 743033; also: nearly all actives have a fitted effect of over 45% in size; also: potency is read from the fitted curve at half-maximal effect).
Assay [13] addresses Estrogen receptor (Homo sapiens) (UniProt P03372). Nature of the assay: qHTS assay to identify small molecule antagonists of the estrogen receptor alpha (ER-alpha) signaling pathway (AID 743069; active = well fitted curve in the direction sought with a large enough effect in the signal ratio in the repeat runs, not every such curve was filed as active; inconclusive = weak or mixed curves, or effect the other way; inactive = no such curve, though single readings can be large or run the other way; the % refers to the signal ratio; also: potency is read from the fitted curve at half-maximal effect). The gist of the method: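 Reporter cells (ER-alpha-bla, HEK293 background) are conditioned overnight in stripped-serum medium (2% charcoal-stripped FBS). Compound and 17beta-estradiol exposure runs 18 hr at 37C, 5% CO2.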

Assay [14] addresses Aromatase (Homo sapiens) (UniProt P11511). The assay is described as follows: qHTS assay to identify aromatase inhibitors (AID 743083). Also: nearly all actives have a fitted effect of over 55% in size. Also: potency is read from the fitted curve at half-maximal effect.
Assay [15] in a line: qHTS assay to identify aromatase inhibitors - cell viability counter screen (AID 743084). Also: potency is read from the fitted curve at half-maximal effect.
In assay [16] the target is Androgen receptor (Homo sapiens) (UniProt P10275). Nature of the assay: qHTS assay to identify small molecule agonists of the androgen receptor (AR) signaling pathway using the MDA cell line (AID 743040; also: nearly all actives have a fitted effect of over 20% in size). The gist of the method: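 Human breast carcinoma MDA-kb2 reporter cells (MMTV-luc, AR/GR elements) were treated for 16 h at 37C in 0% CO2 following a 5 h settling period. Signal was quantified by ONE-Glo luminescence.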
Sequence of Androgen receptor (Homo sapiens) (P10275 whole entry, looked up): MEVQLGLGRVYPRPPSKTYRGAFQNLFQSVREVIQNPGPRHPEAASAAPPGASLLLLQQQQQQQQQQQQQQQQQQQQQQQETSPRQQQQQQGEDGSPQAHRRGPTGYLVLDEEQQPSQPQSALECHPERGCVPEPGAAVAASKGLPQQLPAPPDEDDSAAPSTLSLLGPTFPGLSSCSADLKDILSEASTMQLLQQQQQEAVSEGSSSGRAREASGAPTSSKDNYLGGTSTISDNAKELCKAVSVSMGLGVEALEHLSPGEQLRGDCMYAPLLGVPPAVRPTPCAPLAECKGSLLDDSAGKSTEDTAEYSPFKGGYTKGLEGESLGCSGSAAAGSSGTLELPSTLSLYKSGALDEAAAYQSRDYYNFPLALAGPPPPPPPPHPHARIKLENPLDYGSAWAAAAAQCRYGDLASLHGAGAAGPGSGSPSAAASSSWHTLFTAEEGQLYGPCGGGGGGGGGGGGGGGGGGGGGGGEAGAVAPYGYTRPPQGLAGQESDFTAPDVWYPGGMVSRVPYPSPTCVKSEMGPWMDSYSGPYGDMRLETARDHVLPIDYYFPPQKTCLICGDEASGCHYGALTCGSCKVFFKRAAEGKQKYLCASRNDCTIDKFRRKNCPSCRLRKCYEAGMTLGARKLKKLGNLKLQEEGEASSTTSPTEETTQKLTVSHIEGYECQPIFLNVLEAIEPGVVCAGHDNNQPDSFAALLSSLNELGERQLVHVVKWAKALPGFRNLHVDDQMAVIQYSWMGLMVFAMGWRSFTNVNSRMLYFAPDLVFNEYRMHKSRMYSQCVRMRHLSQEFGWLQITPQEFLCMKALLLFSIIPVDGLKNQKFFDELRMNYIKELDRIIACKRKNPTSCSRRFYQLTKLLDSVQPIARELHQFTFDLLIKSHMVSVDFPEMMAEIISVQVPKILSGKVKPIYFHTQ

For assay [17] the target is unchanged. The assay is described as follows: qHTS assay to identify small molecule antagonists of the androgen receptor (AR) signaling pathway using the MDA cell line (AID 743042; also: nearly all actives have a fitted effect of over 55% in size; also: potency is read from the fitted curve at half-maximal effect). In a few lines:
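MDA-kb2 breast carcinoma cells carrying MMTV-luciferase (AR/GR responsive) were co-treated with compounds and the agonist R1881 for 16 h at 37C. Inhibition read as ONE-Glo luminescence; CellTiter-Fluor fluorescence measured in parallel for cytotoxicity.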

Assay [18] can be described thus: qHTS assay to identify small molecule antagonists of the thyroid receptor (TR) signaling pathway - cell viability counter screen (AID 743064). Also: nearly all actives have a fitted effect of over 50% in size. Also: potency is read from the fitted curve at half-maximal effect. The gist of the method: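 GH3.TRE-Luc rat pituitary cells dosed after 4 hr plating, co-stimulated with T3 at 1 nM final, incubated 23.5 h at 37 C. Viability measured in the same wells by CellTiter-Fluor fluorescence after 30 min further at 37 C.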

Assay [19] has as its target Androgen receptor (Homo sapiens) (UniProt P10275). Nature of the assay: qHTS assay to identify small molecule agonists of the androgen receptor (AR) signaling pathway (AID 743036; active = well fitted activation curve with a large enough effect in the signal ratio in the repeat runs, with a control signal flat, not every such curve was filed as active; inconclusive = weak or mixed curves, or effect the other way; inactive = no such curve, though single readings can be large or run the other way; the % refers to the signal ratio). The gist of the method:
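AR-UAS-bla HEK293 cells, plated 4 h before dosing, were treated with compound for 16 h at 37C. beta-Lactamase reporter read after 2 h with LiveBLAzer B/G FRET substrate at room temperature.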

Values joined by “and” are separate entries in the source; they are usually repeats but may differ in a detail not shown here. Equal values may be shown once. Where a structure was tested more than once in an assay, its records may differ in their call. Active and inactive are the calls of the source. Unless noted, calls follow the shape of the dose curve; as a rule, active = well fitted curve in the direction sought with a large enough effect in the repeat runs; inconclusive = weak or mixed curves; inactive = no such curve, though single readings can be large; an effect the other way counts as inactive or inconclusive.
% is scaled to controls: 0 for no effect and ±100 for the full control effect.

Sequence of Aromatase (Homo sapiens) (P11511 whole entry, looked up): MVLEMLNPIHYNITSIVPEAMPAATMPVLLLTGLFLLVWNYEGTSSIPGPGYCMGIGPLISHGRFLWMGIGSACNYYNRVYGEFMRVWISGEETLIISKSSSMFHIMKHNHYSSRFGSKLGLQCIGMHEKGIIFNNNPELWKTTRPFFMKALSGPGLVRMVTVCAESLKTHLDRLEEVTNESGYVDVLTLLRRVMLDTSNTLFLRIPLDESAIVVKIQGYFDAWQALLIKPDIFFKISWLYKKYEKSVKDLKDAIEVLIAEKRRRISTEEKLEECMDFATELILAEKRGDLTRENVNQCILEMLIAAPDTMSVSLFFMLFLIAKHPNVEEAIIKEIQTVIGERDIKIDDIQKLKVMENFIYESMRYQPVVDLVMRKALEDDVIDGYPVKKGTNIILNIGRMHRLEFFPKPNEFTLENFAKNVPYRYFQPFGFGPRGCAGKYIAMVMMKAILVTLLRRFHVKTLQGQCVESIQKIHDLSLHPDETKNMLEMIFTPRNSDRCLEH

In the case of `O=C1CCCCCN1SSN1CCCCCC1=O`, the Potency entry in [1], in [4], in assay [6], in [7], in [8] and in [10] was “inactive” throughout. In addition, the Potency result in assay [11] was “inactive”. Besides, the Potency in assay [2] is 19.3 µM (active); in assay [3] it was 15.4 µM (active); in assay [5] it was 27.3 µM (active). For the same compound, the activation in assay [9] (at 70.3 µM (top of the series)) is -12.6% (inactive).

Regarding `Cc1ccc(-n2nc(C(C)(C)C)cc2NC(=O)Nc2ccc(OCCN3CCOCC3)c3ccccc23)cc1`, the Potency result in assay [1], in [12], in [4], in [6], in [7] and in [8] was “inactive” in each case. The Potency entry in assay [10], in assay [11], in assay [14] and in assay [15] was “inactive” throughout. The results for the Potency in assay [2], in assay [3] and in assay [13] were 26.6 µM (active), 26.6 µM (active) and 13.4 µM [inconclusive] (active), respectively.

As to `On1ccccc1=S`, the Potency entry in [1] and in [11] was “inactive” each time. Moreover, the Potency in assay [2] was 0.215 µM (active); in assay [3], 0.215 µM (active); in assay [12], 0.385 µM (active); in assay [5], 0.855 µM (active); in assay [14], 0.382 µM (active); in [15], 0.539 µM (active).

Consider `NC(=O)N1C(=O)C(C(=O)c2cc(Cl)cs2)c2cc(F)c(Cl)cc21` (stereo not drawn), for which the Potency in assay [1] was 38.9 µM (active); in assay [3], 61.1 µM (active); in assay [18], 61.1 µM (active); in assay [5], 61.1 µM (active); in [7] it was 49 µM (active); in assay [11] it was 8.63 µM (active). For the same compound, the Potency result in [12], in [16], in [17], in assay [8] and in assay [10] was “inactive” each time.

Take `Cc1cc(O)c2ccccc2c1O`: the Potency entry in assay [1], in [12], in assay [4], in [17], in [13] and in assay [7] was “inactive” throughout. For the same compound, the Potency entry in assay [11], in [14] and in assay [15] was “inactive” each time. Moreover, the Potency was 29.8 µM (active) in [3] and 33.5 µM (active) in assay [5]. Besides, in [9] (at 70.3 µM (top of the series)), the activation was -13.8% (inactive).

Regarding `O=c1c(-c2ccccc2)c1-c1ccccc1`, the Potency result in assay [1], in assay [7], in assay [8] and in assay [11] was “inactive” in each case. Further, the Potency in [2] was 4.73 µM (active); in [3], 4.73 µM (active); in [12] it was 21.3 µM (active); in assay [5] it was 5.31 µM (active); in assay [13], 26.8 µM [inconclusive] (active); in [14], 29.8 µM (active). For the same compound, the activation in assay [9] (at 70.3 µM (top of the series)) was -33.7% (inactive).

`CSc1ccc(C(=O)c2[nH]c(=O)[nH]c2C)cc1`: the Potency result in [1], in [2], in assay [3], in [12], in assay [4] and in assay [13] was “inactive” each time. The Potency result in assay [7], in assay [8], in [10], in [11], in assay [14] and in assay [15] was “inactive” throughout.

On to `Cc1cc(=O)oc2cc(N(C)C)ccc12`, for which the Potency entry in assay [1], in assay [12], in assay [5], in [6], in assay [7] and in [14] was “inactive” each time. The Potency in assay [2] was 54.5 µM (active).

As to `OCCCCCCCCCCCCBr`, the Potency result in [1], in [4], in [6], in assay [7], in assay [11] and in assay [14] was “inactive” each time. Also, in assay [15], the Potency result was “inactive”. Moreover, the Potency is 3.92 µM (active) in assay [2] and 5.53 µM (active) in assay [3].

With `S=c1[nH]c2ccccc2s1`, the Potency result in [1], in [12], in assay [18], in assay [5], in assay [6] and in [14] was “inactive” throughout. Moreover, the Potency entry in assay [15] is “inactive”. Further, the Potency in assay [2] was 29.8 µM (active) and 66.6 µM (active); in [3], 29.8 µM (active) and 64 µM (active); in assay [7], “inactive and 6.16 µM (active)”.

Turning to `O=C1c2c(O)ccc(Nc3ccc(CCO)cc3)c2C(=O)c2c([N+](=O)[O-])ccc(O)c21`, the Potency result in [1], in [19], in [6], in assay [7], in [8] and in assay [10] was “inactive” in each case. In addition, the values for the Potency in assay [2], in assay [3] and in assay [15] were 61.1 µM (active), 27.3 µM (active) and 54.5 µM (active), respectively. The activation in assay [9] (at 70.3 µM (top of the series)) was -6.57% (inactive).

Take `NC(=O)NS(=O)(=O)c1ccc(N)cc1`: the Potency result in assay [1], in [3], in assay [4], in assay [5], in assay [6] and in [13] was “inactive” in each case. The Potency result in assay [7], in assay [8], in assay [10], in [14] and in assay [15] was “inactive” in each case.

In the case of `CCCCN(CCCC)C(=O)N(CCCC)CCCC`, the Potency entry in [1], in assay [2], in assay [3], in assay [12], in assay [4] and in [6] was “inactive” throughout. In addition, the Potency entry in assay [7], in assay [11] and in [15] was “inactive” in each case.

In the case of `N#CSc1ccc(N)c([N+](=O)[O-])c1`, the Potency in [1] is 55.3 µM (active); in [2], 6.9 µM (active); in assay [3], 9.75 µM (active); in [12], 24.7 µM (active); in [17], 61.5 µM (active); in [18], 54.8 µM (active). Besides, the Potency is 27.7 µM [inconclusive] (active) in assay [13], 54.8 µM (active) in [11], 27.5 µM (active) in assay [14] and 38.8 µM (active) in assay [15]. Further, the Potency entry in [6], in assay [7] and in assay [8] was “inactive” each time. Further, the activation in assay [9] (at 95 µM (top of the series)) was -0.741% (inactive).

For `O=c1[nH]cnc2nc[nH]c12`, the Potency entry in assay [1], in assay [2], in assay [3], in assay [12], in assay [4] and in [5] was “inactive” in each case. Also, the Potency result in [6], in assay [13], in [7], in assay [8], in [10] and in assay [11] was “inactive” each time. The Potency result in assay [14] and in assay [15] was “inactive” throughout. For the same compound, the activation in assay [9] (at 70.3 µM (top of the series)) is 8.82% (inactive).

As for `C=CC(=O)OCCn1c(=O)n(CCOC(=O)C=C)c(=O)n(CCOC(=O)C=C)c1=O`, the Potency entry in assay [1] and in [6] was “inactive” in each case. For the same compound, the Potency in assay [2] is 2.43 µM (active); in assay [3] it was 2.43 µM (active); in [12], 15.5 µM (active); in [4] it was 30.6 µM (active); in [5], 4.86 µM (active); in assay [11], 54.5 µM (active). The Potency in assay [14] and in assay [15] was 13.7 µM (active) throughout.
